Assay outcomes: PubChem BioAssay, National Center for Advancing Translational Sciences (NCATS)
Hits are enriched below; roughly 7.5% of the tested compounds scored in any of these assays.
FBPA Giardia inh = qHTS Assay for Inhibitors of Fructose-1,6-bisphosphate Aldolase from Giardia Lamblia | A8B2U2 | purified Giardia FBPA | Potency, µM (doses to about 59.6 µM), for the others: at the top dose activity, negative = inhibition, most hits filed as inhibitors | 290,000 tested, 0.71% active | AID 2451, 2010; also: potency is read from the fitted curve at half-maximal effect; nearly all actives have a fitted effect of over 55% in size
Target sequence (A8B2U2 whole entry, looked up): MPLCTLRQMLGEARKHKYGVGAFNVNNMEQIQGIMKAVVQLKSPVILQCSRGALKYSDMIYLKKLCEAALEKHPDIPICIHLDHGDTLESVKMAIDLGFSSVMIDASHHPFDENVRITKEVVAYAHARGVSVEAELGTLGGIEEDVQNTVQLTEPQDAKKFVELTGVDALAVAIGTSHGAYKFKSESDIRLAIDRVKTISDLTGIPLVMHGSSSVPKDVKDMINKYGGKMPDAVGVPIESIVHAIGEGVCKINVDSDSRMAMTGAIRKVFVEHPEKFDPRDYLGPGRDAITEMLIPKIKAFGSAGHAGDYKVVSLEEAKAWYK
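Giardia FBPA (40 nM reagent) was preincubated 10 min at RT with compound (up to 57.5 uM final), then substrate plus GAPDH/TPI/NAD/arsenate coupling system with diaphorase/resazurin was added; resorufin fluorescence (525/598 nm) was read after 20 min.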
FMDV antiviral = High Throughput Screening for Foot and Mouth Disease Virus Antivirals; AID 1159524, 2015; 410,000 tested, 1.2% active; FMDV antiviral cell-based qHTS; Potency, µM (top dose mostly 57.9 µM), inactives show top-dose activity change, negative = inhibition, hits mostly inhibitors; calls by dose curve; tested in HEK293T cells; also: read-out not given here; potency is read from the fitted curve at half-maximal effect; nearly all actives have a fitted effect of over 45% in size
HCMV antiviral = qHTS Assay for inhibitors of the human cytomegalovirus (HCMV). HFF cells, HCMV-luciferase reporter, 72 h; hits give low values. activity change, negative = inhibition, % at 57.5 µM. 410,000 tested, 4.5% active. AID 1259415, 2018; in the data active = activity change below about -60%; inconclusive = no clear call, values can overlap the other calls; inactive = above about -39%
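Steps: HFFs plated, 16 h 37C; compounds added; HCMV-luciferase added to MOI 1 PFU/cell; 72 h 37C; OneGlo reagent, 5 min room temperature; luminescence read, normalized to controls.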
VACV Venus inh = qHTS for Stage-Specific Inhibitors of Vaccinia Orthopoxvirus: Venus Reporter Primary qHTS | Potency, µM (titrated, usually from 36.5 µM), inactives show at the top dose activity change, negative = inhibition, most hits filed as inhibitors | Vaccinia virus Venus reporter expression, fluorescence | 330,000 tested, 0.46% active; calls by dose curve; tested in A549 cells; also: potency is read from the fitted curve at half-maximal effect; nearly all actives have a fitted effect of over 30% in size
HCV inh = qHTS Assay for Inhibitors of Hepatitis C Virus (HCV); Huh7.5.1 HCVcc-Cre infection, luciferase reporter, 44 h; Potency, µM (top dose mostly 41.8 µM), for inactives: at the top dose activity change, negative = inhibition, usual class: inhibitors; 340,000 tested, 3.4% active; also: potency is read from the fitted curve at half-maximal effect
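Luciferase read-out (15 sec integration) after a 15 min room-temperature substrate step quantifies HCVcc-Cre infection. Cells, 1,000 per well, had compound added 4 h post-plating, then virus at ~0.5 moi, and were cultured 44 h.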
Vaccinia mCherry = qHTS for Stage-Specific Inhibitors of Vaccinia Orthopoxvirus: mCherry Reporter Primary qHTS | Vaccinia virus mCherry reporter infection, fluorescence | Potency, µM (titrated, usually from 36.5 µM), without a hit: top-dose activity change, negative = inhibition, actives largely listed as inhibitors | 310,000 tested, 0.63% active | AID 720579, 2013; calls by dose curve; tested in A549 cells; also: potency is read from the fitted curve at half-maximal effect; nearly all actives have a fitted effect of over 35% in size
Numbers without * were called inactive; [ ] = dose if it differs, or a comment. Unless noted, calls follow the shape of the dose curve; as a rule, active = well fitted curve in the direction sought with a large enough effect; inconclusive = small, poorly fitted or top-dose-only effect, or another doubt; inactive = no such curve, though single readings can be large; an effect the other way counts as inactive or inconclusive. % is scaled to controls: 0 for no effect and ±100 for the full control effect.

What do the screens show for `CC(NC(=O)CN1CCOCC1)c1ccccc1` (centres undefined)?
FBPA Giardia inh: 10%; FMDV antiviral: 1%; HCMV antiviral: 25; HCV inh: 0%

How did Cc1cccn2c(=O)c(/C=C(\C#N)C(=O)NC3CCS(=O)(=O)C3)c(N3CC(C)OC(C)C3)nc12 (centres undefined) do in these assays?
FBPA Giardia inh: -4%; FMDV antiviral: -6%; HCMV antiviral: -17; VACV Venus inh: -11%[7.34 µM]; HCV inh: 1%; Vaccinia mCherry: -1%[7.34 µM]

What do the screens show for `CCC1=NN(C(=O)c2cccc(Br)c2)C(O)(c2ccc(Br)cc2)C1` (centres undefined)?
FBPA Giardia inh: 14%; FMDV antiviral: 0%; HCMV antiviral: -71*; HCV inh: 16µM*

Results for Cc1cnc(NC(=O)COc2ccccc2Cl)s1 ?
FBPA Giardia inh: -2%; FMDV antiviral: 10µM*; HCMV antiviral: -33; HCV inh: -7%

What do the screens show for `O=C(Nc1ccc(S(=O)(=O)N2CCCC2)cc1)c1cncc(Br)c1`?
FMDV antiviral: inconclusive; HCMV antiviral: -26; HCV inh: -15%

Results for COc1cc(OC)cc(C2=Cc3ccccc3C(CC(C)=O)N2c2ccc(-c3cccs3)cc2)c1 (centres undefined) ?
FMDV antiviral: -28%; HCMV antiviral: inconclusive; VACV Venus inh: 1%; Vaccinia mCherry: -6%

Results for Cc1c(CCOC(=O)c2cc([N+](=O)[O-])cc([N+](=O)[O-])c2)sc[n+]1CC(=O)c1ccccc1 ?
FBPA Giardia inh: -16%; FMDV antiviral: -7%; HCMV antiviral: -6; HCV inh: inconclusive

What do the screens show for `COc1ccc(C2=NCC(=S)Nc3ccc(Cl)cc32)cc1OC`?
FMDV antiviral: -8%; HCMV antiviral: 116; VACV Venus inh: -4%; HCV inh: -5%; Vaccinia mCherry: -19%

What do the screens show for `COc1ccc(OCC(=O)Nc2ccc(N3CCN(C(=O)c4ccccc4)CC3)c(Cl)c2)cc1`?
FMDV antiviral: 11µM*; HCMV antiviral: inconclusive; VACV Venus inh: inconclusive; HCV inh: inconclusive; Vaccinia mCherry: inconclusive

What do the screens show for `CN(Cc1ccccc1)C(=O)C(=O)c1c[nH]c2ccccc12`?
FMDV antiviral: 52%; HCMV antiviral: -70*; VACV Venus inh: -9%; Vaccinia mCherry: -8%

What do the screens show for `COc1ccc(NC(=O)C2Cc3c(-c4cccc(C(C)=O)c4)ccnc3O2)cc1OC` (centres undefined)?
FMDV antiviral: 8.9µM*; HCMV antiviral: -92*; VACV Venus inh: -25%; Vaccinia mCherry: -10%

What do the screens show for `Cc1cc(C)c(-c2csc(NC(=O)c3n[nH]c(=O)c4ccccc34)n2)c(C)c1`?
FBPA Giardia inh: 6%; FMDV antiviral: inconclusive; HCMV antiviral: -73*; VACV Venus inh: -12%; HCV inh: inconclusive; Vaccinia mCherry: -13%

What do the screens show for `COc1nc2ccccc2c(=O)n1-c1ccc(Cl)cc1`?
FBPA Giardia inh: 0%; FMDV antiviral: -7%; HCMV antiviral: -61*; VACV Venus inh: -12%; HCV inh: 3%; Vaccinia mCherry: -10%

What do the screens show for `CC1CCCCN1C(=O)c1ccc(CS(=O)(=O)Cc2ccccc2)cc1` (centres undefined)?
FBPA Giardia inh: 12%; FMDV antiviral: -18%; HCMV antiviral: -22; VACV Venus inh: -8%; HCV inh: -6%; Vaccinia mCherry: inactive

Results for COc1cccc(C2C(C(=O)Nc3ccccc3)=C(C)Nc3nnnn32)c1OC (centres undefined) ?
FMDV antiviral: -1%; HCMV antiviral: -100*; VACV Venus inh: -13%; Vaccinia mCherry: -14%

Results for O=C(NCc1ccccc1)c1ccc2c(c1)CCN2S(=O)(=O)c1ccc(Cl)cc1 ?
FMDV antiviral: -12%; HCMV antiviral: -22; VACV Venus inh: -8%; Vaccinia mCherry: -17%

Results for CCc1nc2c(OCc3ccc(Cl)cc3)cccn2c1N(C)C(=O)c1ccc(C)cc1 ?
FMDV antiviral: -20%; HCMV antiviral: 45; VACV Venus inh: -15%; Vaccinia mCherry: -19%

What do the screens show for `COc1ccc(NC(=O)c2cncc(Br)c2)cc1S(=O)(=O)N1CCCCC1`?
FBPA Giardia inh: 1%; FMDV antiviral: 20µM*; HCMV antiviral: inconclusive; VACV Venus inh: -23%; HCV inh: inconclusive; Vaccinia mCherry: inconclusive

Results for Cn1c(=O)c2[nH]c(CCCCCc3nc4ccccc4[nH]3)nc2n(C)c1=O ?
FMDV antiviral: -8%; HCMV antiviral: 6; VACV Venus inh: -21%; HCV inh: 13%; Vaccinia mCherry: -7%

Results for Cc1cccc(C)c1NS(=O)(=O)c1cc2c3c(c1)CC(=O)N3CCC2 ?
FMDV antiviral: 0%; HCMV antiviral: -65*; HCV inh: -11%

How did COc1ccc(C(=O)Nc2ccc(Cl)cc2C(=O)N2CCCC(C)C2)cc1 (centres undefined) do in these assays?
FBPA Giardia inh: 2%; FMDV antiviral: 17%; HCMV antiviral: -100*; VACV Venus inh: 0%; HCV inh: inconclusive

What do the screens show for `O=C(CN1C(=O)c2ccccc2C1=O)NC1CCS(=O)(=O)C1` (centres undefined)?
FMDV antiviral: 9%; HCMV antiviral: 2; VACV Venus inh: -6%; Vaccinia mCherry: inactive

What do the screens show for `CSC(=NC#N)N1CCN(c2cccc(Cl)c2)CC1`?
FBPA Giardia inh: -5%; FMDV antiviral: -20%; HCMV antiviral: -67*; VACV Venus inh: -19%; HCV inh: 9%; Vaccinia mCherry: inconclusive

How did Cc1cccc(CSCc2ccc(C(=O)NC3CCCC3)o2)c1 do in these assays?
FBPA Giardia inh: 0%; FMDV antiviral: 7%; HCMV antiviral: -22; VACV Venus inh: -8%; HCV inh: 7%; Vaccinia mCherry: inactive

Results for NC(=O)N/N=C\c1cc(Br)ccc1O ?
FBPA Giardia inh: 15%; FMDV antiviral: 0%; HCMV antiviral: 19; VACV Venus inh: -17%; HCV inh: 17%; Vaccinia mCherry: -13%

What do the screens show for `COc1ccc(S(=O)(=O)c2cnc3ccc(OC)cc3c2N2CCC3(CC2)OCCO3)cc1`?
FBPA Giardia inh: 0%; FMDV antiviral: inconclusive; HCMV antiviral: -74*; VACV Venus inh: -22%; HCV inh: inconclusive; Vaccinia mCherry: -10%

What do the screens show for `CNC[C@H](Cc1ccccc1)NC[C@@H](Cc1cccc2ccccc12)NCCc1ccc(C)cc1`?
FBPA Giardia inh: 16%; FMDV antiviral: -28%; HCMV antiviral: inconclusive; VACV Venus inh: 14µM*; HCV inh: 14%; Vaccinia mCherry: inconclusive
